Here are results for 4 compounds from PubChem BioAssay AID624063 (Southern Research Specialized Biocontainment Screening …, 2012).

Entries with a potency or affinity are not part of this list. Active and inactive are the calls of the source. No rule for the calls is given here.

The assay in a line: VEEV TC-83 cytopathic effect inhibitors, confirmation, cell-based, set 4 (AID 624063). The conditions noted are these: VEEV TC-83 infected cells; series mostly up to 25 µM.
Regarding `O=C(NCc1ccco1)C1CCN(C(=O)c2cc3sccc3n2Cc2ccc(F)cc2)CC1`, the compound was called inactive.

Turning to `CC(C)(C)OC(=O)N1CCN(Cc2nc3ccc([N+](=O)[O-])cc3c(=O)n2-c2ccccc2F)CC1`, the result was inactive. For `CCN1CCN(Cc2nc3ccccc3c(=O)n2-c2ccccc2F)CC1`, the result was inactive. The value for `CCN1CCN(Cc2nc3ccc(C(F)(F)F)cc3c(=O)n2-c2ccccc2F)CC1` was “inactive”.
